ChEMBL document CHEMBL1201862, “PubChem BioAssay data set” (2004)
The campaign covered roughly 400,000 compounds. About 2,100 (0.53%) were called active. Another 14% or so got no clear call; they are omitted. How the calls were made is not given here. Shown is part of a subset that was picked to be rich in actives.

Target: Ataxin-2 (Homo sapiens) (UniProt Q99700)
Assay: qHTS for Inhibitors of ATXN expression.
Type: functional

Chain of Ataxin-2 (Homo sapiens) (Q99700 whole entry): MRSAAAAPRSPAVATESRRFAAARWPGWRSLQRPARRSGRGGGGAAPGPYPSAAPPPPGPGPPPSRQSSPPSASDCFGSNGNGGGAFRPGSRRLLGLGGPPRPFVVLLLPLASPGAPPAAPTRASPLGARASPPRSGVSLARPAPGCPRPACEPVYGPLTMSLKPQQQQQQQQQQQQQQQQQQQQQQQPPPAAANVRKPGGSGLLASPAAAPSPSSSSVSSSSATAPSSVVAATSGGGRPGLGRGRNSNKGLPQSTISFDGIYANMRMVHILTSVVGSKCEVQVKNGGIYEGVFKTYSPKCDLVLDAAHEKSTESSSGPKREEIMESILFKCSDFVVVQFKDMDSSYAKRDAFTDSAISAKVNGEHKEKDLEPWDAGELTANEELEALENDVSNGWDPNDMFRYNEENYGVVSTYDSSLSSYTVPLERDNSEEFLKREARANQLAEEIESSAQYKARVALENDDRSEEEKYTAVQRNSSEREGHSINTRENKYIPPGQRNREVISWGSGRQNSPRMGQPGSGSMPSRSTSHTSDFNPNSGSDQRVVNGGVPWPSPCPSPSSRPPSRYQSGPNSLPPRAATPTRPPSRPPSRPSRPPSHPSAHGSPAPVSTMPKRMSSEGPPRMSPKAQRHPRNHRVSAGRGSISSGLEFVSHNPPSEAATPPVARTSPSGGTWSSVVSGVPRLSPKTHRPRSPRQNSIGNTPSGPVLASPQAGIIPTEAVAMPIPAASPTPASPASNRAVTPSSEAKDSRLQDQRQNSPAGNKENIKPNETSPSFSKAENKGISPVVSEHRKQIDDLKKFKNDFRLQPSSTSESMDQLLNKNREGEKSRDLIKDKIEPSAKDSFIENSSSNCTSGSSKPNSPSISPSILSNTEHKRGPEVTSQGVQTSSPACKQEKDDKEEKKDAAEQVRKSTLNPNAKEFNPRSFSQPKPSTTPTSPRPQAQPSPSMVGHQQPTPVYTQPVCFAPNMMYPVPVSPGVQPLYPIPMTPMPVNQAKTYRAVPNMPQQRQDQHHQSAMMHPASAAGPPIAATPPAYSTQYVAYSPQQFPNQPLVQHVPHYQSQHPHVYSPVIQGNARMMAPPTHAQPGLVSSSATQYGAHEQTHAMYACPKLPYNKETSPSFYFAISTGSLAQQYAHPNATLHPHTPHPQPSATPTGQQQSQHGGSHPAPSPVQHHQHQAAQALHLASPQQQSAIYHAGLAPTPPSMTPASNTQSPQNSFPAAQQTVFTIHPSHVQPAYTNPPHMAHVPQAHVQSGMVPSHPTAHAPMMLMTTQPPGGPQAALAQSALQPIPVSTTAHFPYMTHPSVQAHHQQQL

| SMILES | Potency |
| --- | --- |
| O=C1C=C(Nc2cccnc2)c2ccccc2C1=O | 39.8 µM (active) |
| CC1CCCC(C)N1C(=O)COC(=O)C12CC3CC(CC(Cl)(C3)C1)C2 (centres undefined) | inactive |
| COc1ccc(/C=N/Nc2ncnc3sc4c(c23)CCCC4)cc1OC | inactive |
| Cn1c(N)c(C(=O)COC(=O)CC(NC(=O)c2ccccc2Cl)c2ccccc2)c(=O)n(C)c1=O (centres undefined) | inactive |
| Cc1cc(NC(=O)CSc2nc(=O)cc(N)n2-c2ccc(C)c(C)c2)no1 | inactive |
| CC1CCc2cc(F)ccc2N1C(=O)CSc1n[nH]c2c3cc(F)ccc3nc-2n1 (centres undefined) | 22.4 µM (active) |
| N#Cc1ccccc1CSc1nc2ccsc2c(=O)n1Cc1ccccn1 | inactive |
| COCOc1ccc(/C=C2/Oc3cc(OCOC)cc(OCOC)c3C2=O)c(OCOC)c1 | inactive |
| Cc1ccnn1CC(=O)N/N=C/c1c[nH]nc1-c1ccccc1 | inactive |
| COc1ccc(-c2[nH]c(-c3ccc4c(c3)OCO4)nc2-c2ccccc2)cc1 | 44.7 µM (active) |
| O=C(Nc1ccccc1)c1cc(S(=O)(=O)Nc2cccnc2)ccc1Cl | inactive |
| COc1ccc(C(=O)/C=C/Sc2nc3ccccc3o2)cc1 | 39.8 µM (active) |
| COc1ccc(-c2nc3ncccn3c2Nc2ccccc2)cc1 | inactive |
| O=C(CNC(=O)c1ccccc1Br)N/N=C/c1ccccc1O | inactive |
| Fc1ccc(-c2ncc3ccccn23)cc1 | inactive |
| NC(=O)c1cc(S(=O)(=O)NCc2ccccc2)cs1 | inactive |
| COc1ccc(-c2c(C)c3ccc(O)c(CN4CCOCC4)c3oc2=O)cc1 | inactive |
| Cc1ccc(-n2c(C)cc(/C=N/NC(=O)Cn3c4ccccc4c(=O)c4ccccc43)c2C)cc1 | inactive |
| CC(=O)NS(=O)(=O)c1ccc(N2C(=O)CC(Sc3nccc(C)n3)C2=O)cc1 (centres undefined) | inactive |
| CN1CCC[C@H]1CCNc1ccc2c(=O)c3ccccc3n(C)c2c1 | inactive |
| N=C(NOC(=O)COc1ccc(Br)cc1Cl)c1ccncc1 | inactive |
| COc1ccc(C2=CC(c3ccc(OC)c(OC)c3)n3nnnc3N2)c(OC)c1 (centres undefined) | inactive |
| Cc1ccc(CN2C(=O)CC(c3ccc(Cl)cc3)c3c(C)nn(-c4nc(C)cc(C)n4)c32)cc1 (centres undefined) | 39.8 µM (active) |
| CN1C=CC(=C[N+](=O)[O-])N(C)C1=O | 17.8 µM (active) |

| SMILES | Potency |
| --- | --- |
| Cc1cc(C)c2c(N)c3cccc(C)c3nc2n1 | inactive |
| O=C(Nc1ccc(S(=O)(=O)N2CCCC2)cc1)c1ccc([N+](=O)[O-])o1 | 37.7 µM (active) |
| CN1CCN(C(=O)c2cc3nc(-c4ccco4)cc(C(F)(F)F)n3n2)CC1 | inactive |
| CCOc1ccc(-c2ccc(/C=C3/C(=N)N4C=CSC4=NC3=O)o2)c([N+](=O)[O-])c1 | 31.6 µM (active) |
| COC(=O)CCC(=O)N1CCCC(N2CCN(c3cccc(C(F)(F)F)c3)CC2)C1 (centres undefined) | inactive |
| CCN(CC)S(=O)(=O)c1ccc2c(c1)N(CC(=O)NCCCN1CCN(c3cc(Cl)ccc3C)CC1)C(=O)CO2 | 31.6 µM (active) |
| O=C(CSc1ncccn1)N1CCc2ccccc2C1 | inactive |
| COC(=O)C1=CN(Cc2ccccc2)C=C(C(=O)OC)C1c1cc(F)ccc1F | inactive |
| CCn1cc(Cl)c(C(=O)Nc2cc(C(=O)OC)cc(C(=O)OC)c2)n1 | inactive |
| CC(C)(C)NC(=O)C(c1ccc(-c2ccccc2)cc1)N(C[C@H]1CC[C@@H]([C@@H]2CC[C@H](CO)O2)O1)C(=O)c1ccc(-c2ccccc2)cc1 (some centres undefined) | 35.5 µM (active) |
| CCn1c(COc2cccc(C)c2)nnc1SCC(=O)NC1CCCC1 | inactive |
| CC(=O)c1ccc(/C=C/c2nc3ccccc3n2C)o1 | inactive |
| CCN1CCC(O)(/C=C/c2ccc(C(C)C)cc2)C(C(=O)/C=C/c2ccc(C(C)C)cc2)C1 (centres undefined) | 25.1 µM (active) |
| CC(C)c1cc(=O)oc2c3c4c(cc12)CCCN4CCC3 | inactive |
| O=c1oc2c(CN3CCCCC3)c(O)ccc2cc1-c1nc2ccccc2[nH]1 | inactive |
| Nc1c(C(=O)CSc2nnc(Nc3ccc(F)cc3)s2)c(=O)[nH]c(=O)n1C1CC1 | inactive |
| COc1ccc(OC)c(-c2noc(CSc3nnc(Cc4ccccc4)n3-c3cccc(C)c3)n2)c1 | 22.4 µM (active) |
| CCn1c(SCC(=O)Nc2cc(C)on2)nc2sc3c(c2c1=O)CCCC3 | 10 µM (active) |
| CCCc1ccc(C2C3=C(CC(C)(C)CC3=O)N=C3C2=C(O)c2ccccc23)cc1 (centres undefined) | 20 µM (active) |
| CC(Sc1nc2ccccc2s1)C(=O)N(C)Cc1ccccc1 (centres undefined) | inactive |
| Cc1cccc(NC(=O)c2sc3nc4c(c(-c5ccco5)c3c2N)CCC4)c1 | inactive |
| CCn1c(NCc2ccc(OC)cc2)nc2ccccc21 | inactive |
| Cc1c(C#N)c2n(c1C)CCCC(=O)N2 | inactive |
| CCCCCn1c(CCNC(=O)c2cccc(C)c2)nc2ccccc21 | 31.6 µM (active) |

| SMILES | Potency |
| --- | --- |
| Cc1ccc(N(CCC#N)C(=O)CCl)cc1C | 35.5 µM (active) |
| CCOC(=O)Cn1nc(C)c(NC(=O)COc2ccc([N+](=O)[O-])c(C)c2)c1C | inactive |
| C/C(=N\N1C(=O)c2ccccc2NC1c1ccco1)c1ccccc1O (centres undefined) | 2 µM (active) |
| O=C(Nc1ccc(F)cc1)c1nc(S(=O)(=O)Cc2ccccc2)ncc1Cl | 25.1 µM (active) |
| CC(OC(=O)c1ccccc1O)C(=O)Nc1ccc(Cl)cn1 (centres undefined) | inactive |
| CC(C)CCN1C(=O)c2cccc3c(N)ccc(c23)C1=O | inactive |
| COC(=O)/C(=C1/Oc2cc(C)oc(=O)c2S1)C(F)(F)F | 20 µM (active) |
| O=[N+]([O-])c1ccc(-c2nc(NCC3CCCO3)c3ccccc3n2)cc1 (centres undefined) | inactive |
| CN(C(=O)/C=C/c1ccc([N+](=O)[O-])s1)c1ccccc1 | 33.6 µM (active) |
| COC(=O)C1=CN(C(C)C)C=C(C(=O)OC)C1c1cccc(OC)c1 | inactive |
| Cc1nc(Cl)c(C(=O)NCc2ccccc2)c(C)c1Cl | inactive |
| CC(=O)c1ccc(NC(=O)COC(=O)C2CC3C=CC2C3)cc1 (centres undefined) | inactive |
| Cc1ccc(S(=O)(=O)NC(C(=O)Oc2cc3oc(=O)cc(C)c3cc2Cl)C(C)C)cc1 (centres undefined) | inactive |
| C=CCCCCCCCCC(=O)NNC1CC(=O)N(c2ccccc2)C1=O (centres undefined) | inactive |
| CC[n+]1c(/C=C/c2ccc(OC(C)=O)c(OC)c2)ccc2ccccc21 | 22.4 µM (active) |
| CC1CCN(S(=O)(=O)c2ccc3nc(Nc4cccc(F)c4)ccc3c2)CC1 | 35.5 µM (active) |
| CCOc1ccc(CCNC(=O)C2CCCN(c3nnc(C)c4c(C)n(-c5ccccc5)nc34)C2)cc1 (centres undefined) | 31.6 µM (active) |
| O=[N+]([O-])c1ccc(Sc2cccc[n+]2[O-])c2nonc12 | 6.7 µM (active) |
| COc1ccc(-c2cc(-c3nnc(COC(=O)c4ccncc4)o3)c3ccccc3n2)cc1OC | inactive |
| O=C(NC1CCS(=O)(=O)C1)c1cc2c(=O)n3ccccc3nc2n1Cc1ccccc1 (centres undefined) | inactive |
| Cc1sc(Cc2nc(O)cs2)nc1-c1ccccc1 | inactive |
| CC(=O)NC1C(=O)N(CCN2CCOCC2)c2ccc(C)cc21 (centres undefined) | inactive |
| CCOC(=O)c1c2ccc(OCC(=O)NN)cc2n2ccccc12 | inactive |
| O=c1cc(-c2ccccc2)c2cc(Cl)c3c(c2o1)CN(Cc1ccccc1)CO3 | inactive |

| SMILES | Potency |
| --- | --- |
| Cc1cccc(COC[C@H](Cc2ccccc2)N2CCN(C(=O)c3cccc(Cl)c3)CCC2=O)c1 | 25.1 µM (active) |
| CCNC(=S)N/N=C/c1sc(N2CCCCC2)nc1-c1cccs1 | inactive |
| CCN1CCN(Cc2ccc(NC(=O)c3ccc(C)c(NC(=O)c4cccc5[nH]ccc45)c3)cc2C(F)(F)F)CC1 | 35.5 µM (active) |
| CC1CCC(NC(=O)c2nn(C)c3c2CS(=O)(=O)c2ccccc2-3)CC1 (centres undefined) | 39.8 µM (active) |
| CCCOc1ccc(C(=O)C(CCC(CNCC)C(=O)c2ccc(OCCC)cc2)CNCC)cc1 (centres undefined) | 22.4 µM (active) |
| CCN1C(=O)c2cccc3c(Cl)ccc(c23)C1=O | inactive |
| COc1ccc(C(c2c(O)ccc3ccccc23)N2CCOCC2)c(OC)c1 (centres undefined) | 15.8 µM (active) |
| Cc1ccc(-c2nc3ccccn3c2Nc2ccc3c(c2)OCO3)cc1 | 35.5 µM (active) |
| Cn1c(SCc2ccccc2F)nc2ccccc2c1=O | inactive |
| COc1ccccc1[C@@H]1C(c2ccc(F)cc2)=NN(c2ccccc2)[C@H]1C(=O)N1CCOC1=O | inactive |
| Cc1ccc2nc3c(cc(C(=O)NCC4CCCO4)c(=N)n3CCCOC(C)C)c(=O)n2c1 (centres undefined) | inactive |
| C=CCOc1ccc(C2C(C(=O)c3ccco3)=C(O)C(=O)N2c2nnc(C)s2)cc1 (centres undefined) | inactive |
| C=C(C)COc1ccc(-c2ncncc2-c2ccc(Br)cc2)c(O)c1 | inactive |
| Cc1cccn2c(=O)c3cc(C(=O)NC(C)C)c(=N)n(Cc4ccncc4)c3nc12 | inactive |
| COc1ccccc1C(=O)OCC(=O)NC(=O)NC1CCCC1 | inactive |
| Cc1ccc(/C=N/Nc2ccc3ccccc3n2)o1 | inactive |
| CCN(CC)CCNc1ccc(C)c2sc3ccc(O)cc3c(=O)c12 | 33.6 µM (active) |
| CC(=O)N(Cc1ccccc1)c1ncc2c(n1)c(=O)c(C#N)c1ccccn12 | inactive |
| O=C(NCC(c1ccco1)N1CCCC1)c1cc(S(=O)(=O)N2CCOCC2)ccc1Cl (centres undefined) | inactive |
| O=S(=O)(N/N=C1\CCCc2ccccc21)c1ccccc1 | inactive |
| Cc1ccc2c(CNCc3ccc(C)o3)c(C(=O)O)n(Cc3ccc(F)cc3)c2c1 | 35.5 µM (active) |
| Cn1nnnc1SCc1cccc2ccccc12 | inactive |
